Results filed as inconclusive are left out. The source made the active and inactive calls. Unless noted, calls follow the shape of the dose curve; as a rule, active = well fitted curve in the direction sought with a large enough effect in the repeat runs; inconclusive = weak or mixed curves; inactive = no such curve, though single readings can be large; an effect the other way counts as inactive or inconclusive.
Tests used:
[1] = qHTS assay to identify small molecule agonists of the androgen receptor (AR) signaling pathway in the presence of an antagonist - cell viability counter screen (AID 1259379);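 also: MDA-kb2 human breast cancer cells carrying an MMTV luciferase reporter; series mostly up to about 92 µM; nearly all actives have a fitted effect of over 25% in size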
Procedure, shortened: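 Cytotoxicity is assessed by CellTiter-Fluor in MDA-kb2 cells carrying an MMTV-driven luciferase reporter. Cells receive 3.0uM nilutamide plus compounds at 15 concentrations and incubate 16 hr at 37C without CO2 before fluorescence reading.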

[2] = qHTS assay to identify small molecule agonists of the estrogen receptor beta (ER-beta) signaling pathway - cell viability counter screen (AID 1259380); also: nearly all actives have a fitted effect of over 30% in size
Procedure, shortened: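 Cytotoxicity is measured in parallel with the reporter screen: after 16 hr compound exposure at 37C and a 2 hr LiveBLAzer step, CellTiter-Glo is added to the same ER-beta-UAS-bla HEK293T wells and luminescence read after 30 min.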

[3] = qHTS assay to identify small molecule antagonists of the estrogen receptor beta (ER-beta) signaling pathway - cell viability counter screen (AID 1259382);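 also: HEK293T cells carrying ER-beta-UAS-bla reporter stimulated with estradiol; series mostly up to about 92 µM; nearly all actives have a fitted effect of over 55% in size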
Procedure, shortened: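 Cytotoxicity counter screen multiplexed with the beta-lactamase antagonist assay: GripTite HEK293T ER-beta-bla cells were treated 16 hr with test chemicals in the presence of 1nM 17-beta-estradiol, and viability was measured by CellTiter-Glo.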

[4] = target: Estrogen receptor (Homo sapiens) (UniProt P03372); test: qHTS assay to identify small molecule agonists of the estrogen receptor alpha (ER-alpha) signaling pathway in the presence of an antagonist (AID 1259383; calls by dose curve; also: top concentration of the series differs between compounds; nearly all actives have a fitted effect of over 15% in size)
Chain of Estrogen receptor (Homo sapiens) (P03372 whole entry, looked up): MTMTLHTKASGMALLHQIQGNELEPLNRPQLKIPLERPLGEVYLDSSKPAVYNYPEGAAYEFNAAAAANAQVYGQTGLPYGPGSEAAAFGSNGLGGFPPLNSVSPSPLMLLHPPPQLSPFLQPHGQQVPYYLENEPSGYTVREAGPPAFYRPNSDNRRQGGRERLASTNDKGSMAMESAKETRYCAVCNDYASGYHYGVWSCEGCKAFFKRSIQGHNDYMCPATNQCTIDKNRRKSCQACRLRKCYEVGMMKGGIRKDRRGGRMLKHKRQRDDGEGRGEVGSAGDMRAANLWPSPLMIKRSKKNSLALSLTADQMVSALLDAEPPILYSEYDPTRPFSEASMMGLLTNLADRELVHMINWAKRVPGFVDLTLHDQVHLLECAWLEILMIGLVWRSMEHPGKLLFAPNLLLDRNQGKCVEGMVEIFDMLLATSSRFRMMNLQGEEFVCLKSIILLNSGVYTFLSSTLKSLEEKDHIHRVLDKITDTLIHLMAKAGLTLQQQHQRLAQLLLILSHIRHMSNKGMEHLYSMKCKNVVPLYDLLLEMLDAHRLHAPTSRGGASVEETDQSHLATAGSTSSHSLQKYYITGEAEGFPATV
Procedure, shortened: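 Agonist-mode confirmation in the presence of the ER antagonist ICI-182,780 at 10.0nM final. Breast-derived VM7Luc4E2 reporter cells were exposed to compounds for 22hr, and ERE-driven luciferase was quantified by luminescence.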

[5] = qHTS assay to identify small molecule agonists or antagonists of the thyroid stimulating hormone receptor (TSHR) signaling pathway - wild type cell line counter screen (AID 1259384; calls by dose curve)
Procedure, shortened: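 Counter screen in untransfected Hek293: compounds (15-point titration, triplicate) plus phosphodiesterase inhibitor Ro20-1724 added after 18 h plating; 30 min RT. Intracellular cAMP via competitive d2/cryptate immunoassay, 1 h incubation.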

[6] = target: Thyrotropin receptor (Homo sapiens) (UniProt P16473); test: qHTS assay to identify small molecule antagonists of the thyroid stimulating hormone receptor (TSHR) signaling pathway (AID 1259385; calls by dose curve; also: nearly all actives have a fitted effect of over 20% in size)
Chain of Thyrotropin receptor (Homo sapiens) (P16473 whole entry, looked up): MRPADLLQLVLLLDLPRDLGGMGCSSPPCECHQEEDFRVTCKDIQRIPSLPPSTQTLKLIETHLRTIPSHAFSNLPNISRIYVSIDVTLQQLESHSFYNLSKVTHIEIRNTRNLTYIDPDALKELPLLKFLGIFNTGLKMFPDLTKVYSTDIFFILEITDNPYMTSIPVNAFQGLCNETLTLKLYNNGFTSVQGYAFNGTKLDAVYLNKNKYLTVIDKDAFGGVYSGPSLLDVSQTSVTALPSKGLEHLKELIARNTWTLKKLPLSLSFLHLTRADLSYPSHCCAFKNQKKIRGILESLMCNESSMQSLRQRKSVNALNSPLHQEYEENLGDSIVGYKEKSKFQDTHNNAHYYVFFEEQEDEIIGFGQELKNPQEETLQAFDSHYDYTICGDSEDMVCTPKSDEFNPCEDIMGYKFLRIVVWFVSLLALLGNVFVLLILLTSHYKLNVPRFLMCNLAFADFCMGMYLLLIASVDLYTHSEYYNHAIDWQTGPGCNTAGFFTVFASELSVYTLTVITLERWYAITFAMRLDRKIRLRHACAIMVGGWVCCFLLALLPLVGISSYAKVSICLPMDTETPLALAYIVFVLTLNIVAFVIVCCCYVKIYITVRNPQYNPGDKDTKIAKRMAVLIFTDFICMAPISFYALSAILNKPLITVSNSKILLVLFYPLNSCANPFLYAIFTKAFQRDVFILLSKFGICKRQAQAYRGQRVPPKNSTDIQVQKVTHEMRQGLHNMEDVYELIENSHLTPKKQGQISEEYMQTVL
Procedure, shortened: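 Antagonist mode: compound-treated TSHR-expressing HEK293 cells were stimulated with 1.5 ng/mL TSH (final) in presence of Ro20-1724 for 30 min at RT. HTRF cAMP detection after 1 h; each compound tested at 15 concentrations, triplicate.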

[7] = qHTS assay to identify small molecule agonists of the estrogen receptor alpha (ER-alpha) signaling pathway in the presence of an antagonist - cell viability counter screen (AID 1259386);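 also: series mostly up to about 92 µM; cells exposed to compounds for 22 h at 37 °C before the viability read; nearly all actives have a fitted effect of over 30% in size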
Procedure, shortened: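 Cytotoxicity was measured in parallel with the ERE-luciferase agonist screen, in the same wells. The cells were VM7Luc4E2, which endogenously express ER-alpha, and treatment was with compounds plus 10.0nM ICI-182,780 for 22hr.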

[8] = target: Progesterone receptor (Homo sapiens) (UniProt P06401); test: qHTS assay to identify small molecule agonists of the progesterone receptor (PR) signaling pathway (AID 1346784; calls by dose curve; also: nearly all actives have a fitted effect of over 30% in size)
Chain of Progesterone receptor (Homo sapiens) (P06401 whole entry, looked up): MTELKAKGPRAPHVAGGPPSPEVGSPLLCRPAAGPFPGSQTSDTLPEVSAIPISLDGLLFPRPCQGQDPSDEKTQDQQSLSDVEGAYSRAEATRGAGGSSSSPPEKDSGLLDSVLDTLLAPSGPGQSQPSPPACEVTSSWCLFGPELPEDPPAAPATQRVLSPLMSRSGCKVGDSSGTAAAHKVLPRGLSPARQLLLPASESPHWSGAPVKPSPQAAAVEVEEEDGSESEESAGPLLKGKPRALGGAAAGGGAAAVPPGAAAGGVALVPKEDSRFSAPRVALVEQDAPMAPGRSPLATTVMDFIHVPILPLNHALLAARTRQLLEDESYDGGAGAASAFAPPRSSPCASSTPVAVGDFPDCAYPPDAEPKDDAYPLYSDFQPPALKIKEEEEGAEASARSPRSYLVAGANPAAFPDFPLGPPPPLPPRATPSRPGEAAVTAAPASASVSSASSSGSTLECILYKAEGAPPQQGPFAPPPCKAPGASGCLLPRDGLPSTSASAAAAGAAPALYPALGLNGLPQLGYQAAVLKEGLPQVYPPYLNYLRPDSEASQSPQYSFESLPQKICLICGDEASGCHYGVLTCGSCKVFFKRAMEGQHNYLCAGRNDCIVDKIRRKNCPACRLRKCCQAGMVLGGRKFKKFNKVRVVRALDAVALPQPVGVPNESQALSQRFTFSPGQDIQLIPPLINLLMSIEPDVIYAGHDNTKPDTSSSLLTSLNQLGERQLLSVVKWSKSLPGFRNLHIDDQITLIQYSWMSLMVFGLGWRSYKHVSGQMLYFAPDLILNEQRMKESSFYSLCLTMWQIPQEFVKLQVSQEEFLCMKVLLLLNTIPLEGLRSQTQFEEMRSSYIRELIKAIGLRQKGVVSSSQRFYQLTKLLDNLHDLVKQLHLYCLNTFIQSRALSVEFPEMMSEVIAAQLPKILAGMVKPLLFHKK
Procedure, shortened: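 Reporter assay, GripTite PR-UAS-bla HEK 293T cells: 16 hr exposure to DMSO-dissolved compounds at 37C, 5% CO2, in steroid-depleted (2% charcoal-stripped FBS) medium; beta-lactamase measured by FRET fluorescence.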

[9] = target: Progesterone receptor (Homo sapiens) (UniProt P06401); test: qHTS assay to identify small molecule antagonists of the progesterone receptor (PR) signaling pathway (AID 1346795; active = well fitted inhibition curve with a large enough effect in the signal ratio in the repeat runs, not every such curve was filed as active; the % refers to the signal ratio)
Procedure, shortened: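 Stimulus R5020 at 1 nM final; cells HEK293T PR-UAS-bla; medium with 2% charcoal-stripped FBS; compound exposure 16 hr at 37C, 5% CO2; detection by FRET beta-lactamase substrate, 2 hr, room temperature.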

[10] = qHTS assay to identify small molecule antagonists of the progesterone receptor (PR) signaling pathway - cell viability counter screen (AID 1346798); also: series mostly up to about 92 µM; nearly all actives have a fitted effect of over 50% in size
Procedure, shortened: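 In the same plates used for the beta-lactamase readout, cell viability of compound- and R5020-treated PR-UAS-bla HEK293T cells (16 hr, 37C) was assessed by CellTiter-Glo luminescence.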

[11] = qHTS assay to identify small molecule agonists of the progesterone receptor (PR) signaling pathway - cell viability counter screen (AID 1346799; calls by dose curve; also: nearly all actives have a fitted effect of over 45% in size)
Procedure, shortened: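 Multiplexed viability read: CellTiter-Glo luminescence, 30 min RT, following LiveBLAzer FRET measurement on PR-UAS-bla HEK293T cells exposed to compounds 16 hr.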

[12] = qHTS assay to identify small molecule antagonists of the TGF-beta/Smad signaling pathway - cell viability counter screen (AID 1346824); also: nearly all actives have a fitted effect of over 50% in size
Procedure, shortened: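 Cytotoxicity counter-screen run in the same wells as the beta-lactamase Smad reporter read: CellTiter-Glo luminescence after 30 min at room temperature. HEK 293T SBE-bla cells had 5 hr compound exposure at 37 C with TGF-beta1 (0.25 ng/mL stock).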

[13] = qHTS assay to identify small molecule agonists of the TGF-beta/Smad signaling pathway - cell viability counter screen (AID 1346829); also: top concentration of the series differs between compounds; nearly all actives have a fitted effect of over 45% in size
Procedure, shortened: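 In parallel with the Smad reporter read, viability of HEK 293T cells stably carrying SBE-bla is quantified by ATP luminescence following 5 hr compound treatment.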

[14] = qHTS assay to identify small molecule agonists of the TGF-beta/Smad signaling pathway (AID 1346859; active = well fitted activation curve with a large enough effect in the signal ratio in the repeat runs, not every such curve was filed as active; the % refers to the signal ratio; also: series mostly up to about 77 µM)
Procedure, shortened: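 Screening used HEK 293T SBE-bla cells at 4,000/well. Test agents: 5 hr, 37 C. Detection: FRET substrate, 2 hr RT, then excitation 405 nm with emissions at 460 and 530 nm.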

[15] = Human pregnane X receptor (PXR) small molecule agonists, qHTS cell viability counter screen (AID 1346977); also: nearly all actives have a fitted effect of over 50% in size
Procedure, shortened: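 In each well, the PXR reporter HepG2 line was checked for viability: CellTiter-Fluor reagent added 23hr post-dosing, fluorescence read after 1hr incubation at 37C.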

[16] = Caspase-3/7 induction in HepG2 cells by small molecules, qHTS assay (AID 1346978); also: nearly all actives have a fitted effect of over 15% in size
Procedure, shortened: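 Caspase-3/7 induction was measured by Caspase-Glo 3/7 luminescence (30 min, room temperature) after a 17 hr compound exposure of wild-type HepG2 cells seeded at 2,000 per well and pre-incubated 5 hr.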

[17] = Caspase-3/7 induction in CHO-K1 cells by small molecules, qHTS cell viability counter screen (AID 1346979); also: nearly all actives have a fitted effect of over 35% in size
Procedure, shortened: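 Following a 5hr settling period, CHO-K1 cells at 1,500 per well received DMSO-dissolved compounds. Cell viability was quantified 16hr later by CellTiter-Fluor fluorescence, measured after 1hr with reagent at 37C.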

[18] = target: Thyrotropin-releasing hormone receptor (Homo sapiens) (UniProt P34981); test: qHTS assay to identify small molecule agonists of the thyrotropin-releasing hormone receptor (TRHR) signaling pathway (AID 1346891; calls by dose curve; also: series mostly up to about 58 µM)
Chain of Thyrotropin-releasing hormone receptor (Homo sapiens) (P34981 whole entry, looked up): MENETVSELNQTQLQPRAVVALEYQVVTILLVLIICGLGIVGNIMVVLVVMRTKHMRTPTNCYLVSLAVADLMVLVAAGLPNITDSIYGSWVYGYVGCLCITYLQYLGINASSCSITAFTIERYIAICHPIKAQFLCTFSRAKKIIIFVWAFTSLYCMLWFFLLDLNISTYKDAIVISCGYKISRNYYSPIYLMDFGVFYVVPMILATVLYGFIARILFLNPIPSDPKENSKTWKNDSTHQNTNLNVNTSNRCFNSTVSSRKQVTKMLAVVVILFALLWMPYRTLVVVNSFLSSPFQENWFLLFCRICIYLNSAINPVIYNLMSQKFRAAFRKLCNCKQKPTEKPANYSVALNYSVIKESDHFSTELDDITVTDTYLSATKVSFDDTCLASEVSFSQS
Procedure, shortened: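 Readout was intracellular calcium fluorescence in TRHR-Hek293 cells. Cells were incubated 18 h, dye-loaded 2 h at 37 °C, and treated with compound in agonist mode.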

[19] = target: Thyrotropin-releasing hormone receptor (Homo sapiens) (UniProt P34981); test: qHTS assay to identify small molecule antagonists of the thyrotropin-releasing hormone receptor (TRHR) signaling pathway (AID 1346877; active = well fitted inhibition curve with a large enough effect in the repeat runs, not every such curve was filed as active; also: series mostly up to about 51 µM)
Procedure, shortened: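 Antagonism is measured as suppression of the calcium response to 1 nM TRH in TRHR-HEK293 cells that have been dye-loaded for 2 h at 37 °C after overnight plating. Each compound is tested at 15 concentrations in triplicate.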

[20] = target: Androgen receptor (Homo sapiens) (UniProt P10275); test: qHTS assay to identify small molecule agonists of the androgen receptor (AR) signaling pathway in the presence of an antagonist (AID 1259381; calls by dose curve; also: nearly all actives have a fitted effect of over 15% in size)
Chain of Androgen receptor (Homo sapiens) (P10275 whole entry, looked up): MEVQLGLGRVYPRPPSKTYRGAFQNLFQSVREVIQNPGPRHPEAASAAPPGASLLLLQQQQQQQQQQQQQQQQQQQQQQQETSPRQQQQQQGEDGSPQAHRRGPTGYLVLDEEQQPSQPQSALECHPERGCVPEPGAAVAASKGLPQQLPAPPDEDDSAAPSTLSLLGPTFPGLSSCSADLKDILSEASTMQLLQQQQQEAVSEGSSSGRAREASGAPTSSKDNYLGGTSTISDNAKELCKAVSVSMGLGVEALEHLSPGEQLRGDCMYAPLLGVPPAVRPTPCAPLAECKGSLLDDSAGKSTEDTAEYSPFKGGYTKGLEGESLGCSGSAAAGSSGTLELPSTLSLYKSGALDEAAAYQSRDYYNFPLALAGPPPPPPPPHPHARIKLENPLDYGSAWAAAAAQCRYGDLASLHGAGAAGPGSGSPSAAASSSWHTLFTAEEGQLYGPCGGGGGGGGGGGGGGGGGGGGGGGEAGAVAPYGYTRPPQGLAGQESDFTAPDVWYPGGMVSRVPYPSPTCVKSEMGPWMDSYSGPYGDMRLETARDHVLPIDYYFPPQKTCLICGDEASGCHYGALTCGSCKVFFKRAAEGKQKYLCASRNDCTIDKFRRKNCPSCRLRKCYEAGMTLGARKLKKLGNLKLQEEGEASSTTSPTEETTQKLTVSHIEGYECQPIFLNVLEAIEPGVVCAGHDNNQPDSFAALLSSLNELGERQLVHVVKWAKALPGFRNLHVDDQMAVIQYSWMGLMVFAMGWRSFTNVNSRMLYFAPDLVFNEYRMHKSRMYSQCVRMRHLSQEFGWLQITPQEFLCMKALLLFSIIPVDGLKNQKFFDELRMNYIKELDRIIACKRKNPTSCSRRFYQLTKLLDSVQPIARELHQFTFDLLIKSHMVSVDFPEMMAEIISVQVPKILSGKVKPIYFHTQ
Procedure, shortened: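 Agonist-mode confirmation screen: human MDA-kb2 cells stably expressing luciferase under an MMTV promoter bearing AR and GR response elements, co-treated with 3.0uM nilutamide (final). Luminescence measured after 16hr compound incubation.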

Measured: Potency

COC(=O)c1ccccc1C(=O)OC
inactive: [1] | [2] | [3] | [4] | [5] | [6] | [7] | [8] | [9] | [10] | [11] | [12] | [13] | [14] | [15] | [16] | [17]

O=Cc1cccc(Oc2ccccc2)c1
inactive: [1] | [2] | [3] | [4] | [5] | [6] | [7] | [8] | [9] | [10] | [11] | [12] | [13] | [14] | [15] | [16] | [17]

COP(N)(=O)SC (configuration not stated)
inactive: [1] | [2] | [3] | [4] | [5] | [6] | [7] | [8] | [9] | [10] | [11] | [12] | [13] | [14] | [18] | [15] | [16] | [17]

CN(C)CCO
inactive: [1] | [2] | [3] | [4] | [5] | [6] | [7] | [8] | [9] | [10] | [11] | [12] | [13] | [14] | [18] | [15] | [16] | [17]

Clc1cccc(Cl)c1Cl
inactive: [1] | [2] | [3] | [5] | [6] | [7] | [8] | [9] | [10] | [11] | [12] | [13] | [14] | [19] | [18] | [15] | [16] | [17]

O=c1[nH]c2ccccc2c(=O)o1
inactive: [1] | [3] | [4] | [5] | [6] | [7] | [8] | [9] | [10] | [11] | [12] | [13] | [14] | [19] | [18] | [15] | [16] | [17]

Cc1[nH]c(=O)n(C(C)(C)C)c(=O)c1Cl
inactive: [1] | [20] | [3] | [4] | [5] | [6] | [7] | [8] | [9] | [10] | [11] | [12] | [13] | [14] | [15] | [16] | [17]

Cc1cc(Cl)ccc1O
inactive: [1] | [2] | [3] | [5] | [6] | [7] | [8] | [9] | [10] | [11] | [12] | [13] | [14] | [18] | [15] | [17]

CCC(C)(CC)c1cc(NC(=O)c2c(OC)cccc2OC)on1
inactive: [1] | [2] | [3] | [7] | [8] | [11] | [12] | [13] | [14] | [19] | [18] | [15] | [16]

CN(C)N=O
inactive: [1] | [2] | [3] | [7] | [8] | [9] | [10] | [11] | [12] | [13] | [14] | [19] | [18] | [15] | [16] | [17]

CC(C)=C[C@@H]1[C@@H](C(=O)OCc2coc(Cc3ccccc3)c2)C1(C)C
inactive: [1] | [2] | [3] | [4] | [5] | [7] | [8] | [9] | [10] | [11] | [12] | [13] | [14] | [15] | [16] | [17]

CCNc1nc(NC(C)C)nc(SC)n1
inactive: [1] | [20] | [3] | [5] | [6] | [7] | [8] | [9] | [10] | [11] | [12] | [13] | [14] | [19] | [18] | [15] | [17]

C=CC(N)=O
inactive: [1] | [2] | [3] | [4] | [5] | [6] | [7] | [10] | [11] | [12] | [13] | [14] | [19] | [18] | [15] | [17]

Oc1ccccc1Cl
inactive: [1] | [2] | [3] | [5] | [6] | [7] | [8] | [9] | [10] | [11] | [12] | [13] | [14] | [18] | [15] | [17]

CCC12COCN1COC2
inactive: [1] | [2] | [3] | [4] | [5] | [6] | [7] | [8] | [9] | [10] | [11] | [12] | [13] | [14] | [15] | [17]

CC(C)OC(=O)Nc1cccc(Cl)c1
inactive: [1] | [2] | [3] | [4] | [5] | [6] | [7] | [8] | [10] | [11] | [12] | [13] | [14] | [19] | [18] | [15] | [17]

O=C(NC(=O)c1c(F)cccc1F)Nc1cc(Cl)c(OC(F)(F)C(F)C(F)(F)F)cc1Cl (configuration not stated)
inactive: [1] | [20] | [3] | [4] | [5] | [6] | [7] | [8] | [10] | [12] | [13] | [14] | [18] | [15] | [16] | [17]

Source: PubChem BioAssay (Tox21)
